# According to PubChem BioAssay AID463173 (ICCB-Longwood Screening Facility, Harvard Medical School, 2010):
# In all, about 52,000 compounds went through this assay and about 4,300 (8.3%) were called active. Cut-off read from the data, not from the text of the source: active = survival mostly below about 52% (no sharp cut-off); inactive = mostly above about 56%. The full list was thinned out, with actives kept by preference.
# System: DeltatarO mutant
# Assay: S. aureus survival, RN4220 and DeltatarO strains – OD600, teichoic acid synthesis inhibitors, primary screen (AID 463173)
# Settings: S. aureus RN4220 wild type/DeltatarO growth, OD600, 18 h, hits give low values, screened at 18.75 µg/mL (by protocol)
row,SMILES,survival
1,Cc1ccc(Nc2c(-c3ccc(N4CCOCC4)cc3)nc3ncccn23)cc1C,88% (inactive)
2,Cc1cc(N2CCN(c3cc(Cl)ccc3C)CC2)n2nc(-c3ccccc3)nc2n1,77% (inactive)
3,CC(=O)c1c(C)oc2c1cc(NS(=O)(=O)c1ccc(C(C)(C)C)cc1)c1ccccc12,64% (inactive)
4,Cc1ccc(CNC(=O)c2c[nH]n3c(=O)c(Cc4ccc(Cl)cc4)c(C)nc23)cc1,-12% (active)
5,CCc1ccccc1N1CC(c2nc3ccccc3n2CCOc2ccc(Cl)c(C)c2)CC1=O (stereo unspecified),3% (active)
6,Cc1cc(C)c(NC(=O)Cn2c(=O)n(-c3cccc(C(F)(F)F)c3)c(=O)c3c(C)c(C)sc32)c(C)c1,92% (inactive)
7,CCCCCn1c(CCCNC(=O)c2ccc(Cl)cc2)nc2ccccc21,85% (inactive)
8,O=C(CSc1nc(=O)n(Cc2ccco2)c2c1CCC2)NCc1ccc(Cl)cc1,69% (inactive)
9,CCOCCCNC(=O)c1ccc(-c2nc(CS(=O)(=O)c3ccccc3)c(C)o2)cc1,66% (inactive)
10,CCOc1cccc2sc(NC(=O)c3ccc(S(=O)(=O)N4CCCCC4)cc3)nc12,94% (inactive)
11,O=C(Cn1cc(C(=O)c2ccco2)c2ccccc21)Nc1ccccc1C(F)(F)F,74% (inactive)
12,CCOC(=O)c1cc2c(=O)n3ccccc3nc2n(C(C)C)c1=NC(=O)c1cc2ccccc2o1,25% (active)
13,Cc1cc(SCC(=O)Nc2nsc(-c3ccc(C(C)(C)C)cc3)n2)nc2ccccc12,13% (active)
14,Cc1ccccc1CS(=O)(=O)Cc1ccc(C(=O)NCc2ccc(F)cc2)o1,47% (active)
15,COc1ccc(-c2noc(CN(C(=O)C(C)Oc3ccc(C)cc3)C(C)C)n2)cc1 (stereo unspecified),63% (inactive)
16,Cc1cccc(CNC(=O)c2ccc3oc(=O)n(Cc4ccccc4)c3c2)c1,76% (inactive)
17,COC(=O)c1cc2occc2n1Cc1nc(-c2ccc(C)cc2)oc1C,69% (inactive)
18,O=C(/C=C/c1ccc(F)cc1)Nc1nc2n(n1)C(c1ccc(Cl)cc1)C=C(c1ccccc1)N2 (stereo unspecified),33% (active)
19,Cc1ccc(C(=O)Nc2ccccc2)cc1S(=O)(=O)Nc1ccc(Br)cc1,6% (active)
20,O=C(Cn1ncc2c3ccccc3n(Cc3ccc(Cl)cc3)c2c1=O)NC1CCCCCC1,96% (inactive)
21,COc1ccc(-c2cc3ccc(O)c(CN4CCC(C)CC4)c3oc2=O)cc1,71% (inactive)
22,NCCS(=O)(=O)N1CCCC1,88% (inactive)
23,CCc1c(C)sc2c1CCN(C(=O)Nc1ccc(F)c(Cl)c1)C2c1ccc(F)cc1 (stereo unspecified),46% (active)

row,SMILES,survival
1,Cc1cccc(N2CCN(C(=O)c3cnc4c(C)cccn4c3=O)CC2C)c1 (stereo unspecified),32% (active)
2,COc1ccccc1CNC(=O)CCC1N=C2c3ccccc3N=C(SCc3ccc(C)cc3)N2C1=O (stereo unspecified),112% (inactive)
3,Cc1ccc(NC(=O)c2ccc(N(Cc3ccccc3)S(C)(=O)=O)cc2)cc1,64% (inactive)
4,COc1ccc(-c2nn(-c3cccc(F)c3)c3c2cnc2cc(OC)c(OC)cc23)cc1,67% (inactive)
5,O=C(NCc1ccccc1)c1ccc(Cn2c(=O)c3cccn3c3cccnc32)cc1,108% (inactive)
6,COc1ccc(S(=O)(=O)c2c(Nc3ccccc3F)sc(C(=O)c3cccc(OC)c3)c2N)cc1,97% (inactive)
7,Cn1cnc(S(=O)(=O)N2CCCC(C(=O)NCc3ccc(F)cc3)C2)c1 (stereo unspecified),55% (inactive)
8,CCc1nn(CC(=O)NCCC(C)C)c(=O)c2cc3occc3n12,125% (inactive)
9,O=C(O)C(Cc1c[nH]c2ccccc12)Nc1ncnc2c1oc1ccccc12 (stereo unspecified),76% (inactive)
10,CCSc1oc(-c2ccc(F)cc2)nc1S(=O)(=O)c1ccc(C)cc1,45% (inactive)
11,COc1ccc(-n2nc3ccc(NC(=O)COc4ccc(C)c(C)c4)cc3n2)cc1,56% (inactive)
12,O=C(CCC(=O)N1CC2CCCN2c2ccccc21)NCc1ccccc1 (stereo unspecified),74% (inactive)
13,COc1ccc(CNC(=O)c2ccc3c(c2)N(Cc2cccc(Cl)c2)C(=O)c2ccccc2S3)c(OC)c1,83% (inactive)
14,COc1ccccc1N1CCN(c2cc(C)nc3nc(-c4ccc(C)cc4)nn23)CC1,40% (active)
15,COc1ccc(NC(=O)C(C)N2CCN(C)CC2)cc1 (stereo unspecified),86% (inactive)
16,CC(C)(C)c1ccc(C(=O)Nc2ccccc2C(=O)OCc2cc(=O)n3ccsc3n2)cc1,73% (inactive)
17,O=C(CCS(=O)(=O)c1nc(-c2cccs2)cc(C(F)(F)F)n1)Nc1cc(Br)ccc1O,15% (active)
18,O=C(Cc1cccs1)Nc1ccccc1,70% (inactive)
19,Cc1ccc(N2CC(C(=O)NCc3nnnn3-c3ccc(C)c(C)c3)CC2=O)cc1 (stereo unspecified),69% (inactive)
20,Cc1ccc(CN(Cc2ccco2)C(=O)c2ccccc2Br)o1,47% (inactive)
21,COc1ccc(CCC(=O)N2CCc3c([nH]c4ccccc34)C2c2ccc(F)cc2)cc1 (stereo unspecified),83% (inactive)
22,CCOC(=O)c1[nH]c(C)c(CCC(=O)Nc2cc(Cl)ccc2C)c1C,73% (inactive)
23,COCCNC(=O)c1cnc2sc(N3CCC(C)CC3)nn2c1=O,86% (inactive)

row,SMILES,survival
1,COc1ccc(CN(Cc2ccco2)C(=O)c2cc3ccccc3oc2=O)c(OC)c1,40% (active)
2,O=C(NCC12CC3CC(CC(C3)C1)C2)c1cc2nc(-c3ccc(Cl)cc3)cc(C(F)(F)F)n2n1,31% (active)
3,O=C(CSc1oc(-c2cccs2)nc1S(=O)(=O)c1ccccc1)Nc1ccc(F)cc1,55% (inactive)
4,COc1ccc(-c2cc(C(F)(F)F)nc(NCCc3ccccc3)n2)cc1,1% (active)
5,O=C(CSc1ccccc1)N1CCc2c([nH]c3ccccc23)C1c1ccc(Cl)cc1 (stereo unspecified),52% (active)
6,CCCNC(=O)CCn1nc(-c2ccccc2)c2ccccc2c1=O,70% (inactive)
7,Cc1cc(C)c(Cn2c(C(O)c3ccccc3)nc3ccccc32)c(C)c1 (stereo unspecified),31% (active)
8,COc1cc2c(C(=O)N3CCN(c4cccc(C)c4)C(C)C3)cn(CC(C)C)c(=O)c2cc1OC (stereo unspecified),46% (active)
9,CCC(=O)Nc1ccc(NC(=O)c2ccc(F)cc2)nc1,85% (inactive)
10,CCCCN(CC)C(=O)c1nn(-c2ccc(OC)cc2)c(=O)c2c1c1ccccc1n2C,82% (inactive)
11,COC(=O)c1c(NC(=O)/C=C/c2ccc(OC)c(OC)c2)sc2c1CCC2,51% (inactive)
12,CCOc1cc(C2NC(=O)c3c(sc4c3CCN(C)C4)N2)ccc1OC(=O)c1ccc(F)cc1 (stereo unspecified),56% (inactive)
13,COc1ccc(CNC2CCCC2)cc1,79% (inactive)
14,CCn1ccc2cc(S(=O)(=O)N3CCC(C(=O)NCC(C)c4ccccc4)CC3)ccc21 (stereo unspecified),94% (inactive)
15,O=C(O)c1ccc(CN2CCCCC2)cc1,79% (inactive)
16,Cc1cc(NC(=O)c2cc(-c3ccc(Cl)c(Cl)c3)on2)n(-c2ccccc2)n1,63% (inactive)
17,CC(C)(C)c1ccc(Cn2c(Cc3ccccc3)nc3ccccc32)cc1,0% (active)
18,Cc1ccc(S(=O)(=O)c2nc(-c3cccs3)oc2SC(C)C)cc1,66% (inactive)
19,CC1Cc2cc(S(=O)(=O)CCC(=O)Nc3ccccc3F)ccc2N1C(=O)C1CC1 (stereo unspecified),100% (inactive)
20,Cc1ccc(-n2c(=O)c3c4c(sc3n(CC(=O)C(C)(C)C)c2=O)CCCCC4)cc1C,89% (inactive)
21,COc1c(C)cc(NS(=O)(=O)c2ccc3c(c2)OCCO3)cc1C,72% (inactive)
22,Cc1ccc(C(=O)Nc2ccc(-c3nc4ccccc4s3)c(O)c2)c(C)c1,84% (inactive)
23,Cc1cc(C)cc(OCC(=O)Nc2ccc(-c3nc4ccccc4o3)cc2)c1,51% (inactive)

row,SMILES,survival
1,COc1ccccc1-c1nc(S(=O)(=O)c2ccccc2)c(N2CCC(C)CC2)o1,19% (active)
2,COc1ccccc1Nc1c2c(nc3ccc(NC(=O)/C=C/c4cccc(OC)c4OC)cc13)CCCC2,74% (inactive)
3,Cc1ccc(Cn2ccnc2SCC(=O)NC2CCCC2)cc1,89% (inactive)
4,Cc1ccccc1CNC(=O)CCC(=O)N1CC2CCCN2c2ccccc21 (stereo unspecified),55% (inactive)
5,CCN(CC)C(=O)COc1ccc2ccc(=O)oc2c1,84% (inactive)
6,CCOc1ccccc1NC(=O)C1CCN(S(=O)(=O)c2ccc3c(c2)CCCN3C(C)=O)CC1,75% (inactive)
7,COc1ccccc1N1CCN(S(=O)(=O)CCNC(=O)c2cc(=O)c3ccccc3o2)CC1,87% (inactive)
8,O=C(NC1CCCCC1)/C(=N\O)c1ccccn1,97% (inactive)
9,CCn1cc(C(=O)NCCc2ccc(C)cc2)c(=O)c2cc(S(=O)(=O)N3CCc4ccccc4C3)ccc21,67% (inactive)
10,CC(=O)Nc1ccc(NC(=O)c2cc(CN3CCCC3)on2)cc1,96% (inactive)
11,COc1ccc(NC(=O)N(Cc2nnc3n2CCCCC3)c2ccc(OC)c(Cl)c2)cc1,60% (inactive)
12,Cc1ccc(-c2nc3c(c(SCC(=O)Nc4ccccc4Cl)n2)Cc2c(CO)cnc(C)c2O3)cc1,46% (active)
13,COc1cccc(NC(=O)Cn2c(=O)n(CCCC(=O)NCc3ccc4c(c3)OCO4)c(=O)c3ccccc32)c1,115% (inactive)
14,CCCNC(=O)C1CCC(Cn2c(=O)c3sccc3n(CC(=O)N3CCCC3)c2=O)CC1 (stereo unspecified),67% (inactive)
15,CCc1ccc(CN(C(=O)c2nc(SC)ncc2Cl)C2CCS(=O)(=O)C2)cc1 (stereo unspecified),71% (inactive)
16,COc1ccccc1CNC(=O)CSc1nc(=O)[nH]c2c1CCC2,78% (inactive)
17,CCOC(=O)c1c(NC(=O)Cc2coc3cc(C)ccc23)sc2c1CCCC2,95% (inactive)
18,Cc1ccc(S(=O)(=O)NCCSc2nnnn2-c2ccccc2)cc1,71% (inactive)
19,Clc1ccc(CSc2nncn3c2cc2occc23)cc1,47% (inactive)
20,Cc1ccc(NC(=O)C2CCN(S(=O)(=O)c3c(C)noc3C)CC2)cc1,105% (inactive)
21,COc1cccc(Nc2cc(C)nc3ccccc23)c1,109% (inactive)
22,Cn1c(=O)c2c(nc(SCC(=O)Nc3ccc(F)c(F)c3)n2Cc2ccccc2F)n(C)c1=O,111% (inactive)
